Drawing on PubChem BioAssay AID977607 (Broad Institute, 2014), this text covers max activation for 17 compounds.

Each structure is given as a SMILES string. The campaign covered roughly 1,500 compounds. About 460 (31%) were called active. Roughly 1% stayed inconclusive and do not appear here.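 Rule for the calls: active = curve reaches 40% activation over neutral controls at an AC40 no higher than the top valid tested concentration; inconclusive = no clear call, values can overlap the other calls; inactive = signal moving opposite to the expected increase, and the rest.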 The list is a sample of the results. Measured potencies and affinities stand elsewhere.

The assay can be described thus: GLuc-reported insulin release enhancers, glucose-stimulated beta cells – cell-based, INS-1E, Gaussia luciferase, luminescence, cherry-pick, set 2, dose response (AID 977607).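 Note: 0% = median of the plate neutral control wells.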 To be noted: INS-1E GLuc insulin secretion reporter, 2-3 h, active compounds read high; at 35 µM, 100% = signal doubled over neutral wells unless noted.
Regarding `O=C(COc1ccc(Cl)cc1)NCCS(=O)(=O)N1CCN(c2ccccc2F)CC1`, the max activation is -18.1% [at 0.135 µM, 100% = signal doubled over neutral wells] (inactive). Turning to `COc1ccc(OC)c(C2=Nn3c(nnc3-c3ccncc3)SC2)c1`, the max activation was 12.7% (inactive). The figure for `CC[C@@H]1CC2=C(C(=O)OC(C)(C)O2)[C@H](c2ccc(F)cc2)O1` is 23.8% [at 3.8 µM, 100% = signal doubled over neutral wells] (inactive); for `C[C@@H]1O[C@H](C2CCCC2)CC2=C1C(=O)OC(C)(C)O2` it is 18% [at 1.2 µM, 100% = signal doubled over neutral wells] (inactive). The figure for `C=CCNc1nc(Cl)nc(Nc2ccc(OC)cc2)n1` is 50.7% (inactive); for `CCOc1cc(/C=C(\CC(=O)O)c2nc3ccccc3s2)ccc1OC` it is -15% [at 0.005 µM, 100% = signal doubled over neutral wells] (inactive); for `c1ccc(-c2ccccc2OCCN2CCCCC2)cc1` it is -15.6% [at 0.015 µM, 100% = signal doubled over neutral wells] (inactive). On to `C/C=C1\COC(C(=O)NCc2ccccc2)(C(F)(F)F)C=C1C=C1CCCCC1` (configuration not stated), for which the max activation was -27% [at 11 µM, 100% = signal doubled over neutral wells] (inactive).

Consider `COc1cc(OC)c2c(-c3ccccc3)cc(C3CCCCC3)nc2c1`, for which the max activation is -18.2% [at 0.046 µM, 100% = signal doubled over neutral wells] (inactive). Turning to `Cc1cccc(C)c1NC(=O)C1c2ccccc2OCC(=O)N1CCCN1CCOCC1` (configuration not stated), the max activation is -19% [at 3.8 µM, 100% = signal doubled over neutral wells] (inactive). Turning to `CCOc1ccc(Nc2oc(-c3cccc(Cl)c3)nc2C#N)cc1`, the max activation was -13.2% [at 0.135 µM, 100% = signal doubled over neutral wells] (inactive). `Cc1ccc(-c2nc(C#N)c(NCC3CCCO3)o2)cc1` (configuration not stated): the max activation was -16.4% [at 0.135 µM, 100% = signal doubled over neutral wells] (inactive). For `CCCCC(=O)Nc1ccc(C(=O)NNC(=O)c2ccc(C)c(Br)c2)cc1`, the max activation is -20.4% [at 3.8 µM, 100% = signal doubled over neutral wells] (inactive). With `CC1CCC(C(C)C)C(OCC(O)CNC(C)c2ccccc2)C1` (configuration not stated), the max activation is 35.2% (inactive). The figure for `COc1ccc2c(c1)C(C)(Cc1ccc(C(=O)c3ccccc3)cc1)C(=O)N2` (configuration not stated) is -33.7% (inactive); for `Cc1ccsc1/C=N/n1c(-c2ccncc2)n[nH]c1=S` it is 18.6% (inactive). With `Cc1ccccc1-c1n[nH]c(=S)n1/N=C/c1c(C)nn(-c2ccccc2)c1C`, the max activation is -18% [at 0.0016 µM, 100% = signal doubled over neutral wells] (inactive).
